Reference: the supplement of paper PMC10037445
In all, about 2,900 compounds were measured (“IRF Lucia reporter activity, fold change vs agonist alone”: median about 0.9, highest 2% from about 2.8 on). The sample holds the highest values, similar compounds and a random draw of the others, so the mix is not that of the screen.

Assays:
RAW-Dual [1] = assay: IRF Lucia reporter activity, fold change vs agonist alone; higher = enhanced IRF activity; settings: agonist: MPLA (TLR4) […]
Procedure, shortened: (§1)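 RAW-Dual macrophages were seeded in DMEM at 50,000 cells/well in 384-well plates, given 50 nL of library stock by pin tool, and given a PRR agonist 1 h later. Plates were held at 37 °C, 5% CO2 for 20 hours, after which supernatant was read for IRF by QuantiLuc luminescence and for NF-κB by QuantiBlue absorbance at 620 nm. Reporter activity is expressed as fold change over wells that received agonist alone. A well was called cytotoxic when IncuCyte confluency fell below 70% of agonist controls in both mask sets.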

RAW-Dual [2] = assay: IRF Lucia reporter activity, fold change vs agonist alone; cytotoxicity flag (confluency mask): not cytotoxic; higher = enhanced IRF activity
Procedure, shortened: as §1

RAW-Dual [3] = assay: IRF Lucia reporter activity, fold change vs agonist alone; cytotoxicity flag (confluency mask): cytotoxic (confluency <70% of control); higher = enhanced IRF activity
Procedure, shortened: as §1

[4] = library stock concentration (final ~1000-fold dilution): 10 mM, cytotoxicity flag (confluency mask): not cytotoxic
[5] = agonist: 3'3'-cGAMP (STING) 10 ug/mL

COc1ccc(CCc2nc3cc(-c4c(C)noc4C)ccc3n2CC(C)N2CCOCC2)cc1Cl (configuration not stated)
IRF Lucia reporter activity (RAW-Dual [1]; [4]): 0.203

COc1ccc(CCc2nc3cc(-c4c(C)noc4C)ccc3n2CC(C)N2CCOCC2)cc1Cl (configuration not stated) (library stock concentration (final ~1000-fold dilution): 10 mM)
IRF Lucia reporter activity (RAW-Dual [2]; [5]): 0.452
IRF Lucia reporter activity (RAW-Dual [2]; agonist: LPS (TLR4) 0.1 ug/mL): 0.421

COC1=CC(c2cc3ccccc3[nH]2)=N/C1=C\c1[nH]c(C)cc1C.CS(=O)(=O)O
IRF Lucia reporter activity (RAW-Dual [1]; [4]): 5.45

Cc1cc(C)c(/C=C2\C(=O)Nc3ccccc32)[nH]1 (library stock concentration (final ~1000-fold dilution): 10 mM)
IRF Lucia reporter activity (RAW-Dual [2]; [5]): 0.77
IRF Lucia reporter activity (RAW-Dual [2]; agonist: LPS (TLR4) 0.1 ug/mL): 0.578

COC1=CC(c2cc3ccccc3[nH]2)=N/C1=C\c1[nH]c(C)cc1C.CS(=O)(=O)O (library stock concentration (final ~1000-fold dilution): 10 mM)
IRF Lucia reporter activity (RAW-Dual [2]; [5]): 0.38
IRF Lucia reporter activity (RAW-Dual [2]; agonist: LPS (TLR4) 0.1 ug/mL): 3.87

Cc1cc(C)c(/C=C2\C(=O)Nc3ccccc32)[nH]1
IRF Lucia reporter activity (RAW-Dual [1]; [4]): 0.781

O=C(c1cc(-c2cc3c(cc2C(=O)N2Cc4ccccc4CC2CN2CCOCC2)OCO3)n2c1CCCC2)N(c1ccccc1)c1ccc(O)cc1 (configuration not stated) (library stock concentration (final ~1000-fold dilution): 10 mM)
IRF Lucia reporter activity (RAW-Dual [2]; [5]): 0.268
IRF Lucia reporter activity (RAW-Dual [2]; agonist: LPS (TLR4) 0.1 ug/mL): 0.935

Oc1cc(O)c2c(c1)OC(c1ccc(O)c(O)c1)C(O)[C@H]2c1c(O)cc(O)c2c1OC(c1ccc(O)c(O)c1)C(O)C2 (some centres not stated) (library stock concentration (final ~1000-fold dilution): 10 mM)
IRF Lucia reporter activity (RAW-Dual [2]; [5]): 0.867
IRF Lucia reporter activity (RAW-Dual [2]; agonist: LPS (TLR4) 0.1 ug/mL): 1.27

CC(C)N1CCN(Cc2cnc(-c3cc(-c4cccc5[nH]ccc45)cc4[nH]ncc34)o2)CC1 (library stock concentration (final ~1000-fold dilution): 10 mM)
IRF Lucia reporter activity (RAW-Dual [2]; [5]): 0.609
IRF Lucia reporter activity (RAW-Dual [2]; agonist: LPS (TLR4) 0.1 ug/mL): 1.42

COc1ncc(-c2cc(-c3ncc(CN4CC(C)OC(C)C4)o3)c3cn[nH]c3c2)cc1NS(C)(=O)=O (configuration not stated) (library stock concentration (final ~1000-fold dilution): 10 mM)
IRF Lucia reporter activity (RAW-Dual [3]; [5]): 0.865
IRF Lucia reporter activity (RAW-Dual [3]; agonist: LPS (TLR4) 0.1 ug/mL): 4.5

CN1CCN(C(=O)c2ccc(-c3ccc4c(C=O)c(O)ccc4c3)s2)CC1 (library stock concentration (final ~1000-fold dilution): 10 mM)
IRF Lucia reporter activity (RAW-Dual [2]; [5]): 0.228
IRF Lucia reporter activity (RAW-Dual [2]; agonist: LPS (TLR4) 0.1 ug/mL): 0.45

Cc1cnc(Nc2ccc(F)cc2Cl)nc1-c1c[nH]c(C(=O)NC(CO)c2cccc(Cl)c2)c1 (configuration not stated) (library stock concentration (final ~1000-fold dilution): 10 mM)
IRF Lucia reporter activity (RAW-Dual [2]; [5]): 0.474
IRF Lucia reporter activity (RAW-Dual [2]; agonist: LPS (TLR4) 0.1 ug/mL): 1.16

CN1CCc2c(c3ccccc3n2Cc2ccc(C(=O)NO)cc2)C1 (library stock concentration (final ~1000-fold dilution): 10 mM)
IRF Lucia reporter activity (RAW-Dual [2]; [5]): 0.943
IRF Lucia reporter activity (RAW-Dual [2]; agonist: LPS (TLR4) 0.1 ug/mL): 1.19

CN1CCc2c(c3ccccc3n2Cc2ccc(C(=O)NO)cc2)C1.Cl
IRF Lucia reporter activity (RAW-Dual [1]; [4]): 5.65

CN1CCc2c(c3ccccc3n2Cc2ccc(C(=O)NO)cc2)C1.Cl (library stock concentration (final ~1000-fold dilution): 10 mM)
IRF Lucia reporter activity (RAW-Dual [2]; [5]): 1.18
IRF Lucia reporter activity (RAW-Dual [2]; agonist: LPS (TLR4) 0.1 ug/mL): 4.79

CN1CCc2c(c3ccccc3n2Cc2ccccc2)C1.CN1CCc2c(c3ccccc3n2Cc2ccccc2)C1.O=S(=O)(O)c1cccc2c(S(=O)(=O)O)cccc12
IRF Lucia reporter activity (RAW-Dual [1]; library stock concentration (final ~1000-fold dilution): 2 mM, cytotoxicity flag (confluency mask): not cytotoxic): 1.25

CN1CCc2c(c3ccccc3n2Cc2ccccc2)C1.CN1CCc2c(c3ccccc3n2Cc2ccccc2)C1.O=S(=O)(O)c1cccc2c(S(=O)(=O)O)cccc12 (library stock concentration (final ~1000-fold dilution): 2 mM)
IRF Lucia reporter activity (RAW-Dual [2]; [5]): 1.04
IRF Lucia reporter activity (RAW-Dual [2]; agonist: LPS (TLR4) 0.1 ug/mL): 1

COc1ccc(CC(=O)Nc2nc3c(s2)CCc2ccccc2-3)cc1OC (library stock concentration (final ~1000-fold dilution): 10 mM)
IRF Lucia reporter activity (RAW-Dual [2]; [5]): 0.989
IRF Lucia reporter activity (RAW-Dual [2]; agonist: LPS (TLR4) 0.1 ug/mL): 0.961

COc1cccc(C=NCCN=Cc2cccc(OC)c2[O-])c1[O-].[Cl-].[Mn+2]
IRF Lucia reporter activity (RAW-Dual [1]; [4]): 0.946

COc1cccc(C=NCCN=Cc2cccc(OC)c2[O-])c1[O-].[Cl-].[Mn+2] (library stock concentration (final ~1000-fold dilution): 10 mM)
IRF Lucia reporter activity (RAW-Dual [2]; [5]): 1.06
IRF Lucia reporter activity (RAW-Dual [2]; agonist: LPS (TLR4) 0.1 ug/mL): 0.762

CN1c2ccccc2C(=O)Nc2cnc(Nc3ccc(N4CCC(O)CC4)cc3)nc21 (library stock concentration (final ~1000-fold dilution): 10 mM)
IRF Lucia reporter activity (RAW-Dual [2]; [5]): 0.137
IRF Lucia reporter activity (RAW-Dual [2]; agonist: LPS (TLR4) 0.1 ug/mL): 0.438

Cc1nc(Nc2cnn(C3CCNCC3)c2)nc2c1N(C)C(=O)c1cc3ccccc3cc1N2C (library stock concentration (final ~1000-fold dilution): 10 mM)
IRF Lucia reporter activity (RAW-Dual [3]; [5]): 1.96
IRF Lucia reporter activity (RAW-Dual [3]; agonist: LPS (TLR4) 0.1 ug/mL): 3.05

CCOc1cc(N2CCC(O)CC2)ccc1Nc1ncc2c(n1)N(C)c1ccccc1C(=O)N2C (library stock concentration (final ~1000-fold dilution): 10 mM)
IRF Lucia reporter activity (RAW-Dual [2]; [5]): 0.518
IRF Lucia reporter activity (RAW-Dual [2]; agonist: LPS (TLR4) 0.1 ug/mL): 0.253

CCOc1cc(N2CCC(O)CC2)ccc1Nc1ncc2c(n1)N(C)c1ccccc1C(=O)N2C
IRF Lucia reporter activity (RAW-Dual [1]; [4]): 0.32

Cc1nc(Nc2cnn(C3CCNCC3)c2)nc2c1N(C)C(=O)c1cc3ccccc3cc1N2C
IRF Lucia reporter activity (RAW-Dual [1]; library stock concentration (final ~1000-fold dilution): 10 mM, cytotoxicity flag (confluency mask): cytotoxic (confluency <70% of control)): 3.71

COc1cc(C(=O)O)ccc1NC(=O)C1NC(CC(C)(C)C)C(C#N)(c2ccc(Cl)cc2F)C1c1cccc(Cl)c1F (configuration not stated)
IRF Lucia reporter activity (RAW-Dual [1]; [4]): 0.67

COc1cc(C(=O)O)ccc1NC(=O)C1NC(CC(C)(C)C)C(C#N)(c2ccc(Cl)cc2F)C1c1cccc(Cl)c1F (configuration not stated) (library stock concentration (final ~1000-fold dilution): 10 mM)
IRF Lucia reporter activity (RAW-Dual [2]; [5]): 0.62
IRF Lucia reporter activity (RAW-Dual [2]; agonist: LPS (TLR4) 0.1 ug/mL): 0.186

CC(C)(C)CC1NC(C(=O)NC2CCC(O)CC2)C(c2cccc(Cl)c2F)C12C(=O)Nc1cc(Cl)ccc12 (configuration not stated) (library stock concentration (final ~1000-fold dilution): 10 mM)
IRF Lucia reporter activity (RAW-Dual [3]; [5]): 0.342
IRF Lucia reporter activity (RAW-Dual [3]; agonist: LPS (TLR4) 0.1 ug/mL): 3.33

O=c1cc(-c2ccccc2)oc2cc(OC3OC(CO)C(O)C(O)C3O)c(O)c(O)c12 (configuration not stated) (library stock concentration (final ~1000-fold dilution): 10 mM)
IRF Lucia reporter activity (RAW-Dual [2]; [5]): 0.862
IRF Lucia reporter activity (RAW-Dual [2]; agonist: LPS (TLR4) 0.1 ug/mL): 0.849

CC(Nc1ncnc(N)c1C#N)c1cc2cccc(-c3ccc(=O)n(C)c3)c2c(=O)n1C(C)C (configuration not stated)
IRF Lucia reporter activity (RAW-Dual [1]; [4]): 7.07

CC(Nc1ncnc(N)c1C#N)c1cc2cccc(-c3ccc(=O)n(C)c3)c2c(=O)n1C(C)C (configuration not stated) (library stock concentration (final ~1000-fold dilution): 10 mM)
IRF Lucia reporter activity (RAW-Dual [2]; [5]): 1.14
IRF Lucia reporter activity (RAW-Dual [2]; agonist: LPS (TLR4) 0.1 ug/mL): 8.45

CC(Nc1ncnc2[nH]cnc12)c1cc2cccc(Cl)c2c(=O)n1-c1ccccc1 (configuration not stated) (library stock concentration (final ~1000-fold dilution): 10 mM)
IRF Lucia reporter activity (RAW-Dual [2]; [5]): 0.659
IRF Lucia reporter activity (RAW-Dual [2]; agonist: LPS (TLR4) 0.1 ug/mL): 0.799

CC(NC(=O)c1c(N)nn2cccnc12)c1cc2cccc(C#Cc3cnn(C)c3)c2c(=O)n1-c1ccccc1 (configuration not stated) (library stock concentration (final ~1000-fold dilution): 10 mM)
IRF Lucia reporter activity (RAW-Dual [2]; [5]): 0.813
IRF Lucia reporter activity (RAW-Dual [2]; agonist: LPS (TLR4) 0.1 ug/mL): 1.14

CC(Nc1ncnc2[nH]cnc12)c1cc2cccc(Cl)c2c(=O)n1-c1ccccc1 (configuration not stated)
IRF Lucia reporter activity (RAW-Dual [1]; [4]): 1.42
